Reference: ChEMBL document CHEMBL1157539, “Thousands of chemical starting points for antimalarial lead identification” (Nature, 2010)

The compounds below were run on Plasmodium falciparum (assay: GSK_TCMDC: Inhibition of Plasmodium falciparum 3D7 in whole red blood cells, using parasite LDH activity as an index of growth. Test compounds present at 2uM).
Type: functional

Compound	Inhibition
COc1ccc(Oc2cnc(N)nc2N)c(C(C)C)c1	97%
Cc1cc(CN2CC[C@H](NC(=O)c3ccc(Cl)c(Cl)c3)C2)ccc1OCCN1CCCC1.O=C(O)C(F)(F)F	100%
O=C(CCn1c2ccccc2c2ccccc21)NN=Cc1ccco1	96%

These compounds were tested on Plasmodium falciparum (assay: GSK_TCMDC: Inhibition of Plasmodium falciparum Dd2 in whole red blood cells, using parasite LDH activity as an index of growth. Test compounds present at 2uM).
Type: functional

Compound	Inhibition
COc1cc(C)nc2ccc(NC(=O)c3ccc(C(=O)Nc4ccc5nc(C)cc(OC)c5c4)cc3)cc12	72%
Cc1cnc(NCC2CCCCC2)nc1N[C@@H](CO)C(=O)Nc1ccccc1.O=C(O)C(F)(F)F	56%
Cc1cccc(CNc2nc(C)cc(N[C@@H](Cc3ccccc3)C(=O)NCc3cccc(F)c3)n2)c1.O=C(O)C(F)(F)F	82%
CC(C)C[C@H](NC(=O)c1cc(-c2ccc(C(C)(C)C)cc2)no1)C(=O)O.CC(C)C[C@H](NC(=O)c1conc1-c1ccc(C(C)(C)C)cc1)C(=O)O	6%
CCC(C)NC(=O)CN1CN(c2ccccc2)C2(CCN(C(=O)c3ccc(C(C)(C)C)cc3)CC2)C1=O (configuration not stated)	100%
CCOc1ccccc1C1C(C(=O)C(C)(C)C)N2c3ccc(Br)cc3C=CC2C12C(=O)c1ccccc1C2=O (configuration not stated)	94%
Cl.N#Cc1ccc(CCNc2nccc(-c3cccc(CN4CCNCC4)c3)n2)cc1	0%
Cc1nc(C)c(C2CCC(c3ccc(Cl)cc3)CC2)c(O)c1Cl (configuration not stated)	97%
Cc1ccc(-c2ccc(NC(=O)N3CCc4cc(Br)c(N5CCN(C)CC5)cc43)cc2)cn1	16%
Cc1cccc2nc(-c3ccc(-c4cccc(CN5CCN(c6ccncc6)CC5)c4)cc3)[nH]c12.O=C(O)C(F)(F)F	99%
CCCCCCCCCc1c(C)[nH]c2ccccc2c1=O	96%
CCc1c(CCNCCCCCCNCCc2ccc([N+](=O)[O-])cc2)ccc(OC)c1OC.Cl	2%
COc1ccc(-c2ccc(S(=O)(=O)Nc3cc4c(cc3OC(C)C)CCN(C)CC4)cc2)cc1.Cl	2%
Cc1cccc(C(=O)Nc2ccnc(N3CCCN(Cc4cccc(O)c4)CC3)c2)c1.O=C(O)C(F)(F)F	13%
CCCCCCP(=O)(COc1ccc(CCN(CC(O)COc2cccc3[nH]c(C(N)=O)cc23)CC(O)COc2cccc3[nH]c(C(N)=O)cc23)cc1)OCCCC (configuration not stated)	97%
O=[N+]([O-])c1ccc2nccnc2c1	0%
COc1ccc(OC)c(Cc2cnc3nc(N)[nH]c(=O)c3c2C)c1	4%

Compound	Inhibition
Cc1nc(N)nc(N)c1-c1ccc(Cl)c(Cl)c1 [METOPRINE]	0%
NS(=O)(=O)NCCCN1CCN(c2ccccc2)CC1	73%
COc1cc2nc(N3CCC(C(N)=O)CC3)nc(NCc3ccccc3)c2cc1OC	23%
O=C(Nc1cccnc1)c1cc(-c2cc(Cl)ccc2O)n[nH]1	85%
O=C(Nc1cccc(CN2CCCN(Cc3ccccc3)CC2)c1)c1ccc(-c2ccccc2)cc1.O=C(O)C(F)(F)F	8%
O=C(NC1CC1)c1cnc(N2CCC(Cc3ccccc3)CC2)c(Cl)c1.O=C(O)C(F)(F)F	96%
CN1CCC(NCc2cccc(-c3ccc(S(=O)(=O)NCc4ccccc4)c(F)c3)c2)CC1.O=C(O)C(F)(F)F	99%
COc1ccc2nc3cc(Cl)ccc3c(NCCN(C)C)c2c1	100%
Cc1ccc(C(=O)Nc2cccc(CN3CCCN(Cc4ccc(O)cc4)CC3)c2)s1.O=C(O)C(F)(F)F	23%
CCN(CC)CCN(Cc1ccc(-c2ccc(C(F)(F)F)cc2)cc1)C(=O)Cn1cc(Cc2cnn(C)c2)c(=O)nc1/C=C/c1cccc(F)c1F.O=C(O)C(O)C(O)C(=O)O	98%
O=C(Nc1ccc(Cn2ncc(N3CCNCC3)c(Cl)c2=O)cc1)Nc1ccc(-c2ccccc2)cc1.O=C(O)C(F)(F)F	33%
N=C(N)Nc1nc(-c2cccc(NC(=O)NCc3ccc(OC(F)(F)F)cc3)c2)cs1	26%
CN1CCN(CCNc2c3ccccc3nc3c2ccc2ccccc23)CC1.Cl	66%
Cc1nnc(N2C(=N)SC(=Cc3ccc(-c4ccc(OC(F)(F)F)cc4)o3)C2=O)s1	58%
CCOC(=O)c1c[nH]c2c(sc3cc(OC)ccc32)c1=O	93%
Cc1cc(-c2ccc(NC(=O)N3CCc4cc(Br)c(N5CCN(C)CC5)cc43)cc2)cc(C)n1	4%
CC(=O)Nc1ncc(C(=O)Nc2cccc(-c3ccc(-c4nc5cc(C(F)(F)F)ccc5[nH]4)cc3)c2)s1	94%
